# Only some compounds are listed: those with a hit (about 4.8% of all), similar ones and a draw of the others.
# hcDAF12 agonist – H. contortus DAF-12 activation, primary screen; HEK293 hcDAF-12 lit1-tk-luc reporter, luminescence; 0% DMSO, 100% Δ7-dafachronic acid; activation, % at 6.8 µM; actives 1.4% (n = 370,000); AID 652067;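 active = activation above the mean of all tested compounds plus 3 SD, cut at about 5.5% in these data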;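 note: 100% = response to 3 µM Δ7-dafachronic acid high control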
# hgDAF-12 ag – agonists of H. glycines DAF-12 nuclear receptor | activation, % at 6.8 µM | HEK293 GAL4-hgDAF12 UAS-luciferase reporter, agonist luminescence; normalized to butyrate control | AID 687014 | actives 1.8% (n = 370,000);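 active = activation above a cutoff set at the mean of all screened compounds plus 3 SD, cut at about 10% in these data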;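 note: 0% = DMSO wells and 100% = sodium butyrate wells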
# DAX1 inh-1 – NR0B1 (DAX1) inhibition; actives 0.99% (n = 340,000); AID 504766; HEK293 Gal4-DAX1 luciferase reporter, luminescence; inhibition, % at 6.75 µM; P51843;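 active = inhibition above the mean over all tested compounds plus 3 SD, cut at about 4.2% in these data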;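 note: 0% = DAX1-transfected cells with DMSO and 100% = empty-vector control cells with DMSO; inhibition shows as a rise in luminescence from relieved DAX1 repression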
# Target sequence (P51843 207-470 limits assumed): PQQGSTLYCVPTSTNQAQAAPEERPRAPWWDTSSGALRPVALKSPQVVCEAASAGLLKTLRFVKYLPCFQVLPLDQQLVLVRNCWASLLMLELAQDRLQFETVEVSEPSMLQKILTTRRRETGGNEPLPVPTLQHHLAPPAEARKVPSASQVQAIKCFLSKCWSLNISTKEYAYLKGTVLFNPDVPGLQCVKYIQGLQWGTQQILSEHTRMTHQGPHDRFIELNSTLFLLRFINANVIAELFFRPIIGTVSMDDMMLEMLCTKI
# SMARCA2 act – SMARCA2 function activation, primary screen; actives 1% (n = 370,000); AID 652017; MG213 cells, MMTV-luciferase reporter, dexamethasone, overnight; activation, % at 9.1 µM; in the data active = activation above about 7.8%;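 note: 0% = vehicle wells and 100% = reference activator wells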
# DAX1 inh-2 – inhibitors of DAX1 repression of SF-1 activated StAR promoter. HEK293T StAR-luciferase reporter, SF-1/DAX-1 repression relief. inhibition, % at 6.8 µM. actives 1.1% (n = 370,000). AID 652010;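 active = inhibition above the mean over all tested compounds plus 3 SD, cut at about 3.6% in these data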;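 note: 0% = DAX-1 cells with DMSO and 100% = cells lacking DAX-1 with DMSO; higher inhibition means more luminescence from relief of DAX-1 repression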
# ssDAF-12 act – activators of S. stercoralis DAF-12 nuclear receptor. HEK293 ssDAF-12/GRIP1 lit1-tk-luc reporter, luminescence; % of 3 µM dafachronic acid response. activation, % at 6.8 µM. actives 1% (n = 370,000). AID 652126;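 active = activation above the mean over all tested compounds plus 3 SD, cut at about 0.9% in these data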;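 note: 0% = DMSO-only wells and 100% = 3 µM delta7-dafachronic acid wells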
# DAX1 conf – confirmation of human DAX1 (NR0B1) inhibitors | shares compounds with DAX1 inh-2 | HEK293T StAR-promoter luciferase reporter, SF-1/DAX-1 repression | AID 652134 | actives 87% (n = 2,400) | inhibition, % at 6.8 µM;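 active = inhibition above the average of every tested compound plus 3 SD, cut at about 3.8% in these data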;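 note: 0% = DAX-1 cells with DMSO and 100% = no DAX-1 control cells with DMSO; active compounds raise luminescence by relieving repression of the StAR reporter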
# SF1 mutant ctr – counter-screen for DAX1 inhibitors: nonselective inhibitors with SF-1 AF2 mutant | HEK293 StAR-luciferase, luminescence | AID 652136 | shares compounds with DAX1 inh-2 | inhibition, % at 6.8 µM | actives 78% (n = 2,400);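 active = inhibition above the mean of all tested compounds plus 3 SD, cut at about 3% in these data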;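 note: 0% = DAX-1 transfected cells with DMSO and 100% = cells without DAX-1 with DMSO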
# SMARCA2 conf – confirmation of SMARCA2 (BRM) function activators; shares compounds with SMARCA2 act; MG213 cells, MMTV-luciferase with dexamethasone, luminescence, overnight; MG213 cells expressing E1A, Rb sequestered; DMSO wells 0%, reference activator 100%; activation, % at 9.1 µM; actives 30% (n = 3,500); AID 652260;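 active = activation above its plate's cutoff, the mean activation of tested wells plus 3 SD, cut at about 7.9% in these data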
# GAL4-VP16 Luc – activates GAL4-VP16 luciferase, flagging SMARCA2 activator hits. HEK293 GAL4-VP16 pG5luc reporter, luciferase luminescence; scaled: DMSO wells 0%, SAHA wells 100%. shares compounds with SMARCA2 act. AID 686939. actives 41% (n = 3,500). activation, % at 9.1 µM;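 active = activation above the solvent-only control well mean plus 3 SD, averaged across control plates, cut at about 5.2% in these data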
# LXR ag – counter-screen for hcDAF-12 agonists: agonists of human LXR-beta | HEK293 Gal4-LXR tk-luc reporter, luminescence, 24 h; normalized: DMSO 0%, positive control 100% | 3,400 tested, under 10 active | activation, % at 6.8 µM | shares compounds with hcDAF12 agonist;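 active = mean percent activation of the reporter above a cutoff set as the average over tested compounds plus their standard deviation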
# Target sequence (P55055 whole entry, looked up, the tested form may be a part): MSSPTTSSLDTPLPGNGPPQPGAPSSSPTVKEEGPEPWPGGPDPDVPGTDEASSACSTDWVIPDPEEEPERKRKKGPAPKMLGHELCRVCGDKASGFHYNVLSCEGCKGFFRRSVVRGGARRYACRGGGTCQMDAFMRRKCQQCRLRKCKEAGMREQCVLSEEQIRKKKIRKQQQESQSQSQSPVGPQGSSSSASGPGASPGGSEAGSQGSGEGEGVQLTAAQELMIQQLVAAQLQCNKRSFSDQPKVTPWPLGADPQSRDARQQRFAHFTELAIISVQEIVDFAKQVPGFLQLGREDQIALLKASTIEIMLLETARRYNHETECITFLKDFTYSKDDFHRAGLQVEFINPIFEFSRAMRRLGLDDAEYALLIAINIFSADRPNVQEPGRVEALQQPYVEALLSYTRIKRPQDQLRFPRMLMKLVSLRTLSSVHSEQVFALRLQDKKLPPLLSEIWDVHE
# hcDAF12 ag – confirmation of H. contortus DAF-12 agonists | HEK293 hcDAF-12 lit1-tk-luc reporter, luminescence; % of Δ7-dafachronic acid response | AID 743032 | activation, % at 6.8 µM | shares compounds with hcDAF12 agonist | actives 61% (n = 3,400);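 active = mean activation across triplicate tests above the threshold derived from the earlier primary screen, cut at about 5.5% in these data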;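 note: 0% = DMSO only wells and 100% = 3 µM Δ7-dafachronic acid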
# hgDAF12 ag – confirmation of H. glycines DAF-12 agonists | actives 80% (n = 3,300) | HEK293 GAL4-hgDAF12 luciferase reporter, agonist mode; percent of butyrate response | activation, % at 6.8 µM | shares compounds with hgDAF-12 ag;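 active = mean activation over triplicate wells above the hit cutoff derived from the earlier primary screen, cut at about 11% in these data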;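 note: 0% = DMSO low control and 100% = 2 mM sodium butyrate high control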
# LXR ag 2 – counter-screen for DAF-12 agonists: agonists of human LXR-beta | shares compounds with hgDAF-12 ag | HEK293 Gal4-LXR luciferase reporter, 24 h | activation, % at 6.8 µM | 3,300 tested, under 10 active;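 active = mean activation of the triplicate above a set limit carried over from the primary screen, none filed active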
# An asterisk follows results filed as active; nt = no result given; ! = not confirmed by another sample.
SMILES,hcDAF12 agonist,hgDAF-12 ag,DAX1 inh-1,SMARCA2 act,DAX1 inh-2,ssDAF-12 act,DAX1 conf,SF1 mutant ctr,LXR ag,hcDAF12 ag,hgDAF12 ag,LXR ag 2,others
CC(=O)Nc1cccc(OCC(=O)NCCC2=CCCCC2)c1,-0.8,0.4,-0.1,-2.3,1.4,-1.2,nt,nt,nt,nt,nt,nt,
Cc1ccnc(N2C(=O)c3ccccc3C2O)c1 (configuration not stated),6.7*,16.2*,1.6,5.4,7.1*,0.4,11.0*,7.4*,1.0,3.4,16.5*,0.8,
C[n+]1ccccc1/C=C1\Sc2ccccc2N1CCO,0.5,-3.4,1.8,-0.5,-0.3,-0.9,nt,nt,nt,nt,nt,nt,
O=C(Nc1ccc(C(F)(F)F)cc1)OC1CC2CC1[C@H]1CCCCN1C2 (some centres not stated),-0.9,3.0,nt,-0.5,-0.9,-0.8,nt,nt,nt,nt,nt,nt,
CC1=Nc2ccccc2N=C(N)C1c1ccccc1 (configuration not stated),7.4*,18.1*,1.3,4.4,5.1*,1.5*,3.7*,4.3*,0.3,2.9,13.1*,0.4,
COc1cccc(OC)c1C(=O)Nc1cccc(-c2ccc(N3CCOCC3)nn2)c1,1.8,13.9*,3.0,3.7,5.1*,-0.6,4.0*,3.4*,nt,nt,9.7,0.4,
Cc1ccc(CN2CCCCC(NC(=O)c3ccccc3)C2=O)cc1 (configuration not stated),-3.2,-1.9,nt,-2.3,-1.4,-0.5,nt,nt,nt,nt,nt,nt,
Cc1cccnc1NC(=S)NC(=O)c1cccs1,14.2*,17.7*,3.5,7.1,7.2*,2.2*,13.8*,10.5*,1.5,14.6*,16.7*,1.0,
OCCC(N1CCOCC1)C(O)(c1ccccc1)c1ccccc1 (configuration not stated),0.0,-0.2,nt,1.0,0.3,-1.5,nt,nt,nt,nt,nt,nt,
c1ccc(N=Nc2ccc(C3=NCCO3)cc2)cc1,7.9*,17.9*,2.9,10.3*,11.2*,0.6,19.1*,9.0*,1.3,5.4,15.8*,1.2,SMARCA2 conf=9.2*;GAL4-VP16 Luc=9.8*
CCCCNC(=O)C[C@H]1C[C@@]2(C(=O)OC)C(=C[C@H](C(C)C)O[C@@H]2C2CC2)N(Cc2ccccc2)C1=O,-0.8,0.1,nt,-5.2,0.6,-1.0,nt,nt,nt,nt,nt,nt,
OC(c1ccc(F)cc1)c1nc(/C=C/c2ccccc2)cs1 (configuration not stated),2.7,7.2,nt,0.6,3.4,-0.8,nt,nt,nt,nt,nt,nt,
C=CCN1C(=O)[C@@H](CC(=O)NCc2ccc(OC)c(OC)c2)[C@]2(C(=O)OC)CCCCC=C12,-1.6,-2.0,nt,-3.8,-0.9,-1.8,nt,nt,nt,nt,nt,nt,
O=[N+]([O-])c1ccc(COc2ccc(CN3CCCC3)cc2)cc1,1.9,14.7*,0.4,0.8,4.8*,0.4,6.9*,5.6*,nt,nt,12.8*,0.5,
CCCCOC(=O)/C=C\C(=O)NC(N)=O,2.4,-1.6,4.0,-3.5,-0.1,-0.1,nt,nt,nt,nt,nt,nt,
O=C(Nc1n[nH]c(=S)s1)c1ccc2ccccc2c1,3.5,13.8*,1.3,6.3,16.1*,0.4,13.2*,6.3*,nt,nt,13.3*,0.6,
Cc1cc(C)n2c(Nc3ccc4c(c3)OCCO4)c(-c3ccc(C)o3)nc2n1,6.9*,13.4*,0.4,3.5,5.7*,0.0,-1.4,-1.1,-0.2,0.8,9.1,0.6,
O=C1C(c2cc(=O)c3ccccc3[nH]2)=C(O)c2ccccc21,10.3*,21.1*,3.2,3.5,4.6*,1.6*,16.4*,8.0*,1.1,8.1*,18.3*,0.8,
CC(C)c1ccc(C(=O)NC2=NCCS2)cc1,4.7,17.9*,-0.4,-0.5,5.5*,0.7,18.7*,7.0*,nt,nt,13.6*,0.8,
CCOC1=C2[C@H](c3ccccc3)N(S(=O)(=O)c3ccc(C)cc3)[C@H](C(C)C)[C@H]2C(C#N)(C#N)C(C#N)(C#N)C1,-0.7,1.1,nt,-2.9,-1.1,-1.0,nt,nt,nt,nt,nt,nt,
CC(C)Oc1cccc(C(=O)NC2=NCCS2)c1,1.2,14.7*,1.3,3.6,5.0*,0.2,5.9*,4.1*,nt,nt,10.6*,0.3,
Cc1cccc(-n2ncc3c(NC(C)C)ncnc32)c1,1.3,16.7*,0.8,-1.9,6.6*,0.4,11.4*,8.2*,nt,nt,17.9*,1.1,
Cc1ccccc1Nc1nc(N)c2ccccc2n1,7.1*,19.4*,0.9,5.2,5.3*,0.5,12.5*,5.6*,1.2,5.3,17.2*,0.9,
CN(CCCOC(=O)c1cc2ccccc2o1)C1CN(Cc2cn(Cc3ccccc3C(F)(F)F)nn2)S(=O)(=O)C1 (configuration not stated),1.8,-0.5,nt,-1.4,-0.4,-1.3,nt,nt,nt,nt,nt,nt,
CCCOc1nccc2c1n(C)c(=O)n2C,-2.1,1.6,nt,2.1,-0.8,-0.9,nt,nt,nt,nt,nt,nt,
O=C(NCCNCc1ccc(F)cc1)c1ccco1,-0.8,-1.6,0.3,-1.6,-0.6,-1.5,nt,nt,nt,nt,nt,nt,
CCOC(=O)c1ccc(CNC(=O)c2cc(COc3ccccc3SC)on2)o1,3.8,14.6*,2.0,5.5,5.4*,-0.2,8.8*,4.5*,nt,nt,17.8*,0.8,
CC(C)[C@@H](CO)N1Cc2nnn(Cc3ccccc3)c2-c2ccccc2S1(=O)=O,2.5,4.4,nt,-2.6,0.5,-1.5,nt,nt,nt,nt,nt,nt,
